Measured values as given in publication PMC4336329 (PLoS ONE, 2015).
The whole screen tested about 310,000 compounds, of which about 14,000 (4.5%) showed an effect of 50% or more. Effects have a minus sign here. Many of the other results were omitted from the sample, so strong results are more common in it than they were.

These compounds were tested against human ether-à-go-go-related gene (hERG) potassium channel (human, UniProt Q12809) (assay: primary screen, population patch clamp on CHO cells stably expressing hERG; higher = less effect of the substance).
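Note: peak tail current of the secondary pulse compared with the same well before compound.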

Chain of human ether-à-go-go-related gene (hERG) potassium channel (Q12809 whole entry, looked up): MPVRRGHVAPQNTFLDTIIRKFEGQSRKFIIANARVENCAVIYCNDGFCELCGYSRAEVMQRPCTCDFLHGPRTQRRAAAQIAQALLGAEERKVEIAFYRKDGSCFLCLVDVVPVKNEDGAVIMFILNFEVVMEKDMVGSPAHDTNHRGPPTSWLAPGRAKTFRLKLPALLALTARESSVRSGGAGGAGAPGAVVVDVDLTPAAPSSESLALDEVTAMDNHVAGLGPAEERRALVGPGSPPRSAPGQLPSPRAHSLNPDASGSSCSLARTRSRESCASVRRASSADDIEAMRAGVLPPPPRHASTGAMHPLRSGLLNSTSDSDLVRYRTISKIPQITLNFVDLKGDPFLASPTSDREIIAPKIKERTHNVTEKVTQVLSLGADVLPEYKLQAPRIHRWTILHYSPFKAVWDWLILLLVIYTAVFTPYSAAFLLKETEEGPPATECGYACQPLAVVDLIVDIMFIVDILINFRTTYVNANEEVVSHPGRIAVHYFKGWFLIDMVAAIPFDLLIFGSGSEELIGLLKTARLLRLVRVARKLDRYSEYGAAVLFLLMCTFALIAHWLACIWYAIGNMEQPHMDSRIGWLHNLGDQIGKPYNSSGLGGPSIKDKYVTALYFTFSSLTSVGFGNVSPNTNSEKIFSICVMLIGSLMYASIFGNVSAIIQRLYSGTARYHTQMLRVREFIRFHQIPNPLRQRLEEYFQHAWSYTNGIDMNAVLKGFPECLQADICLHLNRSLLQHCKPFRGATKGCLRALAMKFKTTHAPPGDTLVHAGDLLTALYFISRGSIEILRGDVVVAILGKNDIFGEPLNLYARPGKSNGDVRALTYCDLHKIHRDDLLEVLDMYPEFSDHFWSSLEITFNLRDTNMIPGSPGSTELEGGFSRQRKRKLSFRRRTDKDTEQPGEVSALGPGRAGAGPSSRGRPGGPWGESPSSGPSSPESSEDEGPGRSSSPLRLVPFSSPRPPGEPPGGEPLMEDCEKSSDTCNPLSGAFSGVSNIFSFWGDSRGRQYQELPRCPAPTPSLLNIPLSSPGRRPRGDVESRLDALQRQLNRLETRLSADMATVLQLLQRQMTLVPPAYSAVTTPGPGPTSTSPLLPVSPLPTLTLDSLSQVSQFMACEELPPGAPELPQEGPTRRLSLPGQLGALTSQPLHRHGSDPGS

| Compound | hERG current change (%, negative = inhibition) at 10uM |
| --- | --- |
| O=C(c1ccc(F)cc1)N1CCCC(N2CCN(Cc3ccc4c(c3)OCO4)CC2)C1 (stereo not shown) | -22.2% |
| CCCCn1c(C)c(C(=O)O)c2cc(OC)ccc21 | 1.59% |
| CCn1c(SCc2ccccc2)nnc1C1CCN(S(=O)(=O)c2ccc(OC)cc2)CC1 | -60.8% |
| Cc1nnc(SCCN2CCOCC2)n1-c1cccc(Cl)c1.O=C(O)C(=O)O | -4.95% |
| O=C(Nc1cccnc1)c1ccccc1NS(=O)(=O)c1ccc(F)cc1 | -11.5% |
| CC(C)[C@@H]1NC(=O)c2cc([N+](=O)[O-])cc(I)c2OCC[C@@H](C(N)=O)NC(=O)[C@H](CCC(=O)O)NC1=O | 2.02% |
| COc1ccc2c(c1)c(C(=O)N/N=C/c1ccc(O)c(O)c1)c(C)n2C | 9.18% |
| CN(Cc1nc(-c2ccncc2)no1)S(=O)(=O)c1ccc(Br)cc1 | -58.1% |
| O=C(/C=C/c1cccc(F)c1)N1CCN(c2ncccn2)CC1 | 7.29% |
| CCCCn1c(N)c(N(CCOC)C(=O)CSCc2cccc(C)c2)c(=O)[nH]c1=O | 9.08% |
| COc1ccc(CNCc2cn(-c3cccc(F)c3)nc2-c2ccc(C)o2)cc1 | -55.5% |
| Cc1cc(OCC(O)CN2CCc3ccccc3C2)ccc1Cl.Cl (stereo not shown) | -53.4% |
| O=C(NCCc1ccccc1Cl)C1CCN(S(=O)(=O)c2cccs2)CC1 | -34.8% |
| CCN(CC)c1cc(-c2ccccc2)ncn1.Cl | -16.5% |
| C=CCSc1nnc(-c2sc(-c3ccccc3)nc2C)n1C | -33.6% |
| CCOC(=O)C1=C(C)NC(C)=C(C(=O)OCC)C1c1cn(-c2ccccc2)nc1-c1ccco1 | -1.05% |
| O=C(COC(=O)c1ccc(Br)o1)Nc1ncc([N+](=O)[O-])s1 | 10.6% |
| Cc1ccc(C(=O)c2oc3ccccc3c2N)cc1 | -7.77% |
| O=c1cc(CN2CCN(C/C=C/c3ccccc3)CC2)c2cc(O)c(-c3ccccc3)cc2o1 | 11.6% |
| COc1ccc(N(CC(=O)NC2CCCC2)S(=O)(=O)c2c(C)[nH]c(=O)[nH]c2=O)cc1 | 10.2% |
| COc1ccc([N+](=O)[O-])cc1NC(=O)CCN1CCN(C)CC1 | 16.3% |
| CCn1ncc([C@@H]2C[C@H]3CN(Cc4ccccc4C)C(=O)[C@]34CCCN24)c1C | 17.7% |
